Measured values as given in PubChem BioAssay (NCATS).
“And” between values parts separate entries of the source, which are not always exact repeats. Identical values can stand only once. Results filed as inconclusive are left out. The source made the active and inactive calls. Unless noted, the call rests on the fitted dose curve; in most records, active means well fitted curve in the direction sought with a large enough effect; inconclusive means small, poorly fitted or top-dose-only effect, or another doubt; inactive means no such curve, though single readings can be large; an effect the other way counts as inactive or inconclusive.

Tests used:
[1] = molecular target: Cellular tumor antigen p53 (Homo sapiens) (UniProt P04637); experiment: Primary qHTS for small molecule compounds that upregulate eGFP-tagged delta133p53alpha (in N-terminal) cells. (AID 2060322); conditions: NCI-H358 eGFP-delta133p53alpha fluorescence, 24 h; activation: active compounds read high; further: nearly all actives have a fitted effect of over 75% in size; further: potency means the concentration at half of the fitted maximal effect;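 on activation: cells pre-induced with doxycycline then dosed without doxycycline; series mostly up to about 56 µM; 0% = DMSO vehicle and 100% = reference activator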
Summary of the method: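 NCI-H358 cells pre-induced 24 h with 10 ng/ml doxycycline for eGFP-delta133p53alpha, plated dox-free and exposed 24 h at 37C to titrated compounds. Fixed, Hoechst-stained; gated GFP peak intensity by laser scanning cytometry, normalized to DMSO (0%) and 57.5 uM 5-azacytidine (100%).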

[2] = molecular target: Aldehyde dehydrogenase, mitochondrial (Homo sapiens) (UniProt P05091); experiment: qHTS for Inhibitors of the Aldehyde Dehydrogenase Family (ALDH2) Confirmatory screens (AID 2061303; active means well fitted inhibition curve with a large enough effect; title and protocol of this record describe different tests; further: nearly all actives have a fitted effect of over 45% in size; further: potency means the concentration at half of the fitted maximal effect)
[3] = qHTS for Inhibitors of the Aldehyde Dehydrogenase Family (ALDH1A2, ALDH1A3, ALDH2, ALDH3A1) (AID 2061307); further: nearly all actives have a fitted effect of over 50% in size
[4] = molecular target: Aldehyde dehydrogenase, mitochondrial (Homo sapiens) (UniProt P05091); experiment: qHTS for Inhibitors of the Aldehyde Dehydrogenase Family (ALDH2) Primary screen (AID 2061308);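 further: plate controls were vehicle for no effect and reference inhibitor for full effect; nearly all actives have a fitted effect of over 55% in size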
[5] = molecular target: Retinal dehydrogenase 2 (Homo sapiens) (UniProt O94788); experiment: qHTS for Inhibitors of the Aldehyde Dehydrogenase Family (ALDH1A2) Confirmation screens (AID 2061314); further: nearly all actives have a fitted effect of over 65% in size; further: potency means the concentration at half of the fitted maximal effect
[6] = molecular target: Aldehyde dehydrogenase 1A1 (Homo sapiens) (UniProt P00352); experiment: qHTS for Inhibitors of the Aldehyde Dehydrogenase Family (ALDH1A1) Confirmatory screens (AID 2061316); further: nearly all actives have a fitted effect of over 65% in size; further: potency means the concentration at half of the fitted maximal effect
[7] = molecular target: Retinaldehyde dehydrogenase 3 (Homo sapiens) (UniProt P47895); experiment: qHTS for Inhibitors of the Aldehyde Dehydrogenase Family (ALDH1A3) Confirmatory screens (AID 2061311); further: nearly all actives have a fitted effect of over 60% in size; further: potency means the concentration at half of the fitted maximal effect
[8] = molecular target: Retinaldehyde dehydrogenase 3 (Homo sapiens) (UniProt P47895); experiment: qHTS for Inhibitors of the Aldehyde Dehydrogenase Family (ALDH1A3) Primary screen (AID 2061315); further: potency means the concentration at half of the fitted maximal effect
[9] = molecular target: Retinaldehyde dehydrogenase 3 (Homo sapiens) (UniProt P47895); experiment: qHTS for Inhibitors of the Aldehyde Dehydrogenase Family (ALDH1A3) Validation screen (AID 2061312); further: nearly all actives have a fitted effect of over 45% in size; further: potency means the concentration at half of the fitted maximal effect
[10] = BET inhibitor-based combinations targeting novel dependencies in MECOM-rearranged (r) AML: SET-2 cell line (AID 2202231); conditions: SET-2 AML cells viability, CellTiter-Glo luminescence, 48 h; viability: active compounds read low, concentration not given here; further: nearly all actives have a fitted effect of over 35% in size; further: potency means the concentration at half of the fitted maximal effect;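 on viability: plate controls were DMSO treated cells for no effect and wells without cells for full effect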
Summary of the method: (§1)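 Here, 11-point titrations of each agent were applied to 500 seeded cells and incubated 48 hr; CellTiter-Glo signal, scaled against DMSO and empty wells, was integrated as AUC, then Z-scored within the individual line.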

[11] = BET inhibitor-based combinations targeting novel dependencies in MECOM-rearranged (r) AML: OCI-AML3 cell line (AID 2202232); conditions: Potency: OCI-AML3 viability; further: nearly all actives have a fitted effect of over 35% in size; further: potency means the concentration at half of the fitted maximal effect
Summary of the method: as §1

[12] = BET inhibitor-based combinations targeting novel dependencies in MECOM-rearranged (r) AML: MV-4-11 cell line (AID 2202233); further: nearly all actives have a fitted effect of over 45% in size; further: potency means the concentration at half of the fitted maximal effect
Summary of the method: (§2)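 Normalized to DMSO and empty-well controls, the luminescence data from CellTiter-Glo after 48 hr drug exposure were fitted across 11 concentrations. Reported metrics are area under the dose-response curve and its Z-transformed form.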

[13] = BET inhibitor-based combinations targeting novel dependencies in MECOM-rearranged (r) AML: UCSD-AML1 cell line (AID 2202235); further: nearly all actives have a fitted effect of over 40% in size; further: potency means the concentration at half of the fitted maximal effect
Summary of the method: as §2

[14] = BET inhibitor-based combinations targeting novel dependencies in MECOM-rearranged (r) AML: AML-194 cell line (AID 2202237;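 further: plate controls were vehicle wells for no effect and wells without cells for full effect; nearly all actives have a fitted effect of over 40% in size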)
Summary of the method: as §1

[15] = BET inhibitor-based combinations targeting novel dependencies in MECOM-rearranged (r) AML: HNT-34 cell line (AID 2202234); further: potency means the concentration at half of the fitted maximal effect; nearly all actives have a fitted effect of over 35% in size
Summary of the method: as §2

[16] = BET inhibitor-based combinations targeting novel dependencies in MECOM-rearranged (r) AML: AML-191 cell line (AID 2202236; further: potency means the concentration at half of the fitted maximal effect; nearly all actives have a fitted effect of over 35% in size)
Summary of the method: as §1

Cellular tumor antigen p53 (Homo sapiens), sequence (P04637 whole entry, looked up): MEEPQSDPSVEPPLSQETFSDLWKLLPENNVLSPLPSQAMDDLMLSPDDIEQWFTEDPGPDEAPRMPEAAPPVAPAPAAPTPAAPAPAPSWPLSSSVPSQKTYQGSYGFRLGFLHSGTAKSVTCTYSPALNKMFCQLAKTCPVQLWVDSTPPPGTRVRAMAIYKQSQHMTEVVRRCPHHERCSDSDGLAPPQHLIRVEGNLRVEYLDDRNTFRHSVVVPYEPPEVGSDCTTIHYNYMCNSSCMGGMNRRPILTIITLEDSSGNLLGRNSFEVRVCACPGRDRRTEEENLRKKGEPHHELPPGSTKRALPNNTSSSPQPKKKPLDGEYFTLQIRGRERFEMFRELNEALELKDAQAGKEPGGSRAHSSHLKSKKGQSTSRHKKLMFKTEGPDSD

OC[C@@]1(O)CO[C@@H](OC[C@H]2O[C@@H](Oc3ccccc3)[C@H](O)[C@@H](O)[C@@H]2O)[C@@H]1O
inactive: activation [1] -3.82% | Potency [2] | Potency [3] | Potency [4] | Potency [5] | Potency [6]

CCOC(=O)c1cccc(CNc2ccc(N(C)C(=O)Nc3ccccc3)cc2)c1
inactive: activation [1] -12.9% | Potency [2] | Potency [3] | Potency [7] | Potency [5] | Potency [6]

COc1ccc(-c2cc3onc(-c4ccncc4)c3c(=O)n2C)cc1
inactive: activation [1] -6.68% | Potency [2] | Potency [3] | Potency [8] | Potency [6]

CCCN1CCC=C(c2cc(-c3ccc(C)cc3)no2)C1
inactive: activation [1] 2.86% | Potency [2] | Potency [3] | Potency [8] | Potency [6]
active: Potency [9] 25.1 µM

COc1ccc(NC(=O)c2ccc(-c3ccc(C(N)=O)cc3C)cc2)cc1N1CCN(C)CC1
inactive: activation [1] 1.43% | Potency [2] | Potency [4] | Potency [7] | Potency [9] | Potency [8] | Potency [6]

COc1ccc(CCO[C@@H]2CCCC[C@H]2N2CC[C@@H](O)C2)cc1OC
inactive: activation [1] -0.477% | Potency [2] | Potency [3] | Potency [7] | Potency [5] | Potency [8] | Potency [6]

CC(C)(C)Nc1nc(Nc2ccc(C(N)=O)cc2)cc(N)c1C#N
active: Potency [2] 7.08 µM | Potency [7] 15.8 µM | Potency [5] 3.57 µM | Potency [6] 14.2 µM
inactive: activation [1] 11% | Potency [4] | Potency [9] | Potency [8]

O=C(Nc1ccccc1)N1CCN(Cc2ccc3ccccc3n2)CC1
inactive: activation [1] 8.59% | Potency [2] | Potency [4] | Potency [7] | Potency [9] | Potency [5] | Potency [8] | Potency [6]

CC(=O)NC(C)c1cnc(-c2cnc(Oc3ccc(OC(C)C)cc3)s2)s1 (stereo not given)
inactive: activation [1] -20% | Potency [2] | Potency [4] | Potency [7] | Potency [9] | Potency [5] | Potency [8]

O=C1NC(=O)C(c2cn(-c3ccccc3)nc2-c2ccc(F)cc2)N1 (stereo not given)
inactive: activation [1] 4.33% | Potency [2] | Potency [4] | Potency [7] | Potency [5] | Potency [8] | Potency [6]

C=CC(=O)N1CCN(C(=O)CNc2cc(-c3ccccc3Cl)c(Cl)cc2OC)CC1
inactive: activation [1] 8.59% | Potency [2] | Potency [4] | Potency [7] | Potency [9] | Potency [8] | Potency [6]

O=C(O)c1cnn(-c2nc3cc(OC(F)(F)F)c(Cl)cc3[nH]2)c1
inactive: activation [1] -9.67% | Potency [2] | Potency [5] | Potency [6] | viability [10] 119% | Potency [11] | Potency [12] | Potency [13] | Potency [14]
active: Potency [3] 13.5 µM | Potency [7] 3.18 µM | Potency [8] 10 µM

Cc1nnc(-c2sc(NC(=O)[C@H](C(C)C)n3c(=O)[nH]c4ccccc4c3=O)nc2C)o1
inactive: activation [1] -7.64% | Potency [2] | Potency [3] | Potency [7] | Potency [5] | Potency [8] | Potency [6]

C=CC(=O)Nc1cccc(Nc2nc(Nc3ccc(Oc4ccnc(C(=O)NC)c4)cc3)ncc2F)c1
active: Potency [1] 4.26 µM | Potency [10] 23.5 µM | Potency [11] 18.6 µM | Potency [12] 6.61 µM | Potency [15] 8.33 µM | Potency [13] 18.6 µM | Potency [16] 16.6 µM
inactive: Potency [2] | Potency [4] | Potency [7] | Potency [5] | Potency [8] | Potency [6]

O=C(C1CCCCC1)N(CCN1CCN(c2ccccc2O)CC1)c1ccccn1
inactive: activation [1] -3.34% | Potency [2] | Potency [3] | Potency [5]
active: Potency [6] 11.3 µM

N[C@@H](CCNCc1ccc(Cl)cc1)C(=O)N1CCCCC1
inactive: activation [1] 1.91% | Potency [2] | Potency [3] | Potency [9] | Potency [5] | Potency [8] | Potency [6]

Fc1ccc(N2CCN(CCC3OCCc4ccccc43)CC2)cc1 (stereo not given)
inactive: activation [1] -6.21% | Potency [2] | Potency [3] | Potency [6]

Cn1cc(Nc2cnccc2C(=O)O)c2cccnc21
inactive: activation [1] 4.33% | Potency [2] | Potency [4] | Potency [7] | Potency [5] | Potency [8]

O=C(CCCCCCC(=O)Nc1ccccc1)NO
active: Potency [9] 22.4 µM | Potency [11] 1.86 µM | Potency [12] 0.742 µM
inactive: activation [1] 17.7% and 26.7% | Potency [2] | Potency [4] | Potency [7] | Potency [5] | Potency [6]

Cn1cnc(-c2nccc3c(=O)[nH]c(OCCCC(F)(F)F)nc23)c1
inactive: activation [1] -13.4% | Potency [2] | Potency [3] | Potency [5] | Potency [8] | Potency [6]

CCOC(=O)C1=C(N)Oc2ccc(Cl)cc2C1C(C#N)C(=O)OCC (stereo not given)
inactive: Potency [2] | Potency [4] | Potency [9] | Potency [8] | Potency [6]
active: Potency [1] 23.9 µM | Potency [7] 12.7 µM
